The panel holds about 83,000 compounds, 20% with a hit somewhere; the sample as a whole holds those more often.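 Activity criterion: percent growth below 10, measured after cells in 96-well plates were exposed to a single compound concentration for 48 hours.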 A number with no mark means an inactive call. The source made the active and inactive calls.

The experiment concerns CCRF-CEM leukemia. As to the kind of experiment: NCI-60 one-dose screen, 48 h (100 = growth as untreated, 0 = no growth, -100 = all killed). Conditions: 10 µM. The procedure: Growth inhibition of the CCRF-CEM human tumor cell line is measured as a screen for anti-cancer activity. Cells are grown in 96 well plates and exposed to the test compound for 48 hours. Compounds are tested at a single concentration, which is 10^-5 M for most compounds. The reported endpoint is percent growth (GI% or GIPRCNT), where numbers from 0 - 100% represent growth inhibition, and numbers from -100% - 0 represent cell death. For example, a value of 40 represents 60% growth inhibition. A value of 0 means no net growth occurred over the course of the experiment. A value of -40 indicates 40% of cells at the beginning of the experiment died by the end of the experiment. A value of -100 means all cells are dead at the end of the experiment.
NCI-60 Human Tumor Cell Lines Screen was performed using the standard one-dose NCI protocol, which is described in more detail at https://dtp.cancer.gov/discovery_development/nci-60/default.htm.
Compounds with GIPRCNT values below 10 were considered active. Activity score was based on GIPRCNT using the following formula: […]
Score is 0 for GIPRCNT values of 100 or above, 50 for GIPRCNT values of 0, and 100 for GIPRCNT values of -100.
With `COC(=O)c1ccc2[nH]c(O)c(C(=Nc3ccc(N(C)C(=O)CN4CCN(C)CC4)cc3)c3ccc(N)cc3)c2c1`, the growth was 60.4%.

In the case of `O=C1/C(=C\c2cn(-c3nc(N4CCOCC4)nc(N4CCOCC4)n3)c3ccccc23)c2ccccc2N1c1c(Cl)cccc1Cl`, the growth was 64.5%. On to `COc1ccc(Oc2[nH]n(C3=Nc4ccccc4Sc4ccccc43)c(=O)c2C#N)cc1`, for which the growth is 92.8%. Turning to `Clc1ccc(N/N=C(/c2ccccc2)c2ccccn2)nc1`, the growth is 14.2%. For `CC(=N\N=C(N)N)/C(=N/N=C(N)N)c1ccccc1`, the growth was 32.2%. Turning to `CC(C)OC(=O)c1ccc2n1CCCc1cnc(Nc3ccccc3)nc1-2`, the growth was 72.3%. `COc1ccc(Cn2cc3c(c2)-c2oncc2CC3)cc1OC`: the growth was 14.9%. Consider `COC(=O)C(C)[C@H]1CC[C@@H]2[C@]1(C)CC=C1[C@]23C=C[C@]2(C[C@@H](OC(C)=O)CC[C@]12C)C(C(=O)OC)C3C(=O)OC` (stereo not given in full), for which the growth was 74.4%. As to `O=Nc1ccc(O)c2ccccc12`, the growth is 5.22% (active). In the case of `COc1cc2cc3cc4cc(OC)c(OC)cc4c(C)[n+]3cc2cc1OC` (tested in a mixture with another compound), the growth was 51.8%. With `COc1ccc2c(N)ncc(C#Cc3cc(C(=O)Nc4ccc(CN5CCN(C)CC5)c(C(F)(F)F)c4)cnc3C)c2c1` the figure was -25.4% (active). `CCCCCCNC(=O)Oc1ccc(/C(=C(/C)Cc2ccc(OC)cc2)c2ccc(OCCN(C)C)cc2)cc1`: the growth was 48.2%.

As for `Cc1nnc(/N=C2\NC(=O)/C(=C/C=C/c3ccccc3)S2)s1`, the growth was 29.8%. Take `COC(=O)c1ccc2[nH]c(O)c(C(=Nc3ccc(N(C)C(=O)CN4CCN(C)CC4)cc3)c3ccc(CCO)cc3)c2c1`: the growth was 15.5%. Take `CCC(C)(C)c1ccc(OCCCCCCN2CCNCC2)cc1`: the growth was 4.24% (active). With `CCC(C)C1NC(=O)C(CCCCN)NC(=O)C(CCCCN)NC(=O)C(CC(C)C)NC(=O)C(CCCCN)NC(=O)C(C(C)CC)NC(=O)C(C(C)C)NC(=O)C(C(C)CC)NC(=O)C(CCCCN)NC(=O)C(CCCCN)NC(=O)C(C)NC(=O)C(CCCCN)NC(=O)C(CC(C)C)NC1=O` (stereo not given) the figure was 22%. In the case of `Cc1ccc(NCc2cn(-c3ccc(C(=O)O)cc3)nc2-c2ccc(C(=O)O)cc2)cc1`, the growth was 104%. Then `CC(C)(CNC1CCCCC1)OC(=O)c1ccccc1`, with 84.7%. With `COc1cc(-c2nn(-c3ccc(NC(=O)c4ccc(Cl)c(Cl)c4)cc3)cc2-c2ccncc2)ccc1Cl` the figure was 67.6%. Turning to `COc1cc(OC)cc(-c2ccc(-c3ccc(C(=N)N)cc3)s2)c1`, the growth is -59.7% (active). Turning to `O=C(Nn1cnc2ccccc21)N1CCCC1`, the growth is 127%. Turning to `CCOC(=O)c1cc(-c2ccc(OC)cc2)[nH]c1NNC(=O)CCOC`, the growth was 57.8%. On to `N#Cc1c(N)nc(Nc2nc3ccccc3[nH]2)nc1-c1ccc(Cl)cc1`, for which the growth is 95.9%.

Regarding `NNC(=O)CNc1ccc2ccccc2c1`, the growth is 101%. On to `COc1cccc(-c2cc(-c3cc4ccccc4oc3=O)nc(N)n2)c1`, for which the growth was 87.6%. As for `N#Cc1ccc(NC2c3ccccc3CC2O)cc1` (stereo not given), the growth is 94.6%. With `CCc1c(C)c2ccc(OCC(=O)N=Nc3c(O)[nH]c4ccccc34)c(C)c2oc1=O` the figure was 10.3%; with `Cc1c(Cc2ccccc2)c(=O)oc2c(C)c(OCc3n[nH]c(=S)o3)ccc12`, 22.8%. On to `COC(=O)c1ccc(C(=Nc2ccc(N(C)C(=O)CN3CCN(C)CC3)cc2)c2c(O)[nH]c3ccc(C(=O)OC)cc23)cc1`, for which the growth was 12.3%.

`CCOC(=O)c1c(C)oc2ncnc(Nc3ccc(C(=O)NCCc4ccccc4)cc3)c12`: the growth was 81%.

On to `COc1ccc(C(O)(c2ccccc2)C(C(=O)O)c2ccccc2)cc1` (stereo not given), for which the growth was 102%. With `O=C(Nc1ccc(-n2cc(-c3ccncc3)c(-c3ccc(Cl)c(O)c3)n2)cc1)c1ccc(Cl)c(C(F)(F)F)c1` the figure was 3.34% (active); with `COc1ccc(-c2nc(SCC(C)C)nc(Nc3ccc(C)cc3)c2C#N)cc1`, 52.9%; with `CCOC(=O)CCCCCCCCC(=O)OCC`, 107%. On to `CC1=C(C)C(=O)C(C(C)C2=C(C)C(=O)C(C)=C(C)C2=O)=C(C)C1=O`, for which the growth is 67.4%. With `COc1ccc(CNCCCN2C(=O)c3ccc4c5c(ccc(c35)C2=O)C(=O)N(CCCNCc2ccc(OC)c(OC)c2OC)C4=O)c(OC)c1OC`, the growth was -34% (active). Then `COc1ccccc1Nc1nnc(COc2ccc(CNC(=O)CCCC/C=C/C(C)C)cc2OC)o1`, with 92%; and `CCOc1ccc2nc3ccc(Cl)cc3nc2c1`, with -0.816% (active). Then `Cc1ncc(C(=O)Nc2ccc(CN3CCN(C)CC3)c(C(F)(F)F)c2)cc1C#Cc1c(N)ncc2ccccc12`, with -48.3% (active); and `O=c1c(N=Nc2nccs2)c(-c2ccccc2)[nH]n1-c1nc(-c2ccccc2)cs1`, with 25.5%.

The values above are taken from PubChem BioAssay (NCI).
